# Screening results (PubChem BioAssay)
# In the library only some 2.4% were active in any assay of this set; here they are far more common.
# D2 antagonist – antagonizes the human D2 dopamine receptor; P14416; HEK293 TREx D2 cells, calcium flux, dopamine EC80; inhibition, % at 10 µM; 340,000 tested, 2% active; in the data active = inhibition above about 30%; inactive = below that, where a call was filed; note: 0% is about no effect
# Target sequence (P14416 whole entry, looked up): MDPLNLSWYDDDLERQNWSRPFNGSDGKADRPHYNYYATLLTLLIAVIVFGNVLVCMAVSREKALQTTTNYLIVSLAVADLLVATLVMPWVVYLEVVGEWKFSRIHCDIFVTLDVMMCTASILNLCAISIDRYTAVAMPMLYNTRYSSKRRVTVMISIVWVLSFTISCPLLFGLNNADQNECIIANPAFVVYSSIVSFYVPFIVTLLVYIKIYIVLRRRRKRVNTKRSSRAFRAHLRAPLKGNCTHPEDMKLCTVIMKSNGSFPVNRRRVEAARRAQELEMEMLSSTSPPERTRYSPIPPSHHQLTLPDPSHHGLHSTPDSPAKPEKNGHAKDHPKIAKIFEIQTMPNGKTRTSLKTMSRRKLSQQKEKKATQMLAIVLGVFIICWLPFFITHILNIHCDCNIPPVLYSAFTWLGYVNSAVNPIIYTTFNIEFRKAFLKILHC
#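 Dopamine at EC80 is the agonist stimulus; test compounds precede it by 180 s. Calcium flux read kinetically in a force-coupled, inducible HEK293 T-REx D2 cell line.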
# D2 PAM-1 – potentiates the human D2 dopamine receptor allosterically | P14416 | DiscoveRx D2 beta-arrestin cells, luminescence, 90 min; 100% = 57 uM dopamine signal | potentiation, % (test concentration not listed) | 360,000 tested, 0.23% active | AID 624464; in the data active = potentiation above about 50%; inconclusive = mostly about 30% to 49%
#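 PathHunter D2 cells, attached overnight at 37 deg C, received compound in DMSO plus dopamine at EC20 (50 nM final) for 90 min at 37 deg C. Beta-arrestin recruitment was read as luminescence after 1 h with detection reagent at ambient temperature.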
# D2 ag-1 – agonists of human D2 dopamine receptor; P14416; HEK293 T-REx D2 cells, calcium flux agonist mode; activation, % at 2 µM; 340,000 tested, 0.53% active;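 active = activation over 3 SD above normal in the single-dose calcium agonist read, cut at about 30% in these data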; note: 0% is about no effect
#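 Agonism is scored from calcium flux in a force-coupled, inducible HEK293 cell line expressing D2, read kinetically for 180 s after compound addition against dopamine controls.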
# D2 ag-2 – agonists of human D2 dopamine receptor (beta-arrestin) | P14416 | DiscoveRx PathHunter D2 beta-arrestin, luminescence, 90 min; 100% = 57 uM dopamine signal | activation, % (test concentration not listed) | 360,000 tested, 0.084% active | AID 624465; in the data active = activation above about 40%; inconclusive = between about 15% and that limit
#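 Agonist mode: compounds alone added to overnight-plated D2 PathHunter cells for 90 min at 37 C, with 57 uM final dopamine (EC100) defining full response. Beta-arrestin recruitment detected by chemiluminescent reagent, read after 1 h at ambient temperature.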
# D2 PAM-2 – D2 dopamine receptor (human) potentiation. 340,000 tested, 0.34% active. AID 485347. HEK293 T-REx D2, calcium flux, EC20 dopamine potentiation. potentiation, % at 10 µM;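 active = potentiation over 3 SD above the plate norm, cut at about 30% in these data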; note: 0% is about no effect
#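 Potentiation of an EC20 dopamine calcium response is measured in a force-coupled, tetracycline-inducible Hek293 Trex D2 line. Compound-only kinetic reads over 180 s flag agonists before dopamine addition.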
# Starred values were filed as active, the others as inactive; ? = inconclusive; / = no result shown.
SMILES,D2 antagonist,D2 PAM-1,D2 ag-1,D2 ag-2,D2 PAM-2
Cc1ccc(S(=O)(=O)NC(=O)c2ccc(Br)o2)c(C)c1,31*,-15,0,0,-2
Cc1cc(C(=O)OCC(=O)Nc2cc(S(=O)(=O)N(C)C)ccc2Cl)c2ccccc2n1,10,-6,0,-1,-14
CCOc1ccc(CCNC(=O)CSCC(=O)Nc2ccc(OC)cc2)cc1OCC,31*,1,-1,-1,8
CCN(CC)CCNCc1ccc(-c2ccc(Cl)cc2)o1,33*,-30,0,1,-24
COc1ccc(CCNC(=O)Cn2cc(S(=O)(=O)Cc3ccccc3Cl)c3ccccc32)cc1OC,/,/,-1,/,-2
Cc1ccc(-c2c3c(=O)n(C)c(=O)n(C)c3c3c(C)nc4ccccc4n23)cc1,/,/,1,/,1
CC(=O)C(C)Oc1ncn(-c2ccccc2)n1 (stereo not drawn),33*,-17,0,1,11
CCCOc1ccc(NC(=O)CC2C(=O)N(c3cccc(OC)c3)C(=O)N2CCc2ccncc2)cc1 (stereo not drawn),/,/,0,/,-4
Cc1ccc(NC(=O)CN2CCN(C(=O)c3ccco3)CC2)cc1S(=O)(=O)N(C)C,/,30,/,45*,/
CC(=O)c1c(C)oc2c1cc(O)c1ccccc12,2,-7,0,0,-23
COc1ccc(NC(=O)c2ccc3c(c2)OCO3)cc1Cl,39*,-15,0,-4,-9
COc1ccc(-[n+]2c(C)cc(/C=C3\Sc4ccccc4N3C)cc2C)cc1,48*,-8,55*,-5,3
S=C(Nc1ccc(Cl)c(Cl)c1)NC1CCN(Cc2ccccc2)CC1,45*,-18,2,-1,-28
Cc1cc(S(=O)(=O)Nc2ccc(-c3ccc(N4CCCCC4)nn3)cc2)c(C)cc1Cl,/,/,0,/,-2
O=C(C1CCCCC1)N(Cc1ccccc1)c1ccccn1,-18,-8,0,2,-2
O=C(C1CCN(S(=O)(=O)Cc2ccccc2)CC1)N1CCN(c2ccccc2)CC1,/,/,0,/,11
Cc1cccc(C)c1NC(=O)CCCn1c(=O)c2cccn2c2ccccc21,/,/,0,/,-2
CN(C)CC(C)(C)CNc1ccc(S(=O)(=O)N2CCCC2)cn1,/,-2,/,1,/
CCN(CC)c1ccc(/C=C/c2cc(-c3ccccc3)c3ccccc3n2)cc1,43*,-3,54*,2,-6
Cc1nn(C(C)C(=O)NC2CCCCC2)c(=O)c2c1sc1ccccc12 (stereo not drawn),/,/,1,/,-11
O=C(N/N=C/c1ccc(OC(F)F)cc1)C1=COCCO1,-24,-8,2,-3,-8
CC(=O)c1c(N2CCN(Cc3ccccc3)CC2)[nH]c(-c2ccccc2)nc1=S,73*,-55,1,-2,-21
CN1/C(=C/C=N/n2cnnc2)C(C)(C)c2ccccc21,56*,2,-1,0,/
C1CNCCNCCCNCCNC1,46*,/,-1,/,-1
COc1ccc(NC(=O)c2cc(-c3ccc(F)cc3)no2)cc1OC,/,/,0,/,-20
SMILES,D2 antagonist,D2 PAM-1,D2 ag-1,D2 ag-2,D2 PAM-2
CC/C(=N/Nc1ccc(Cl)cc1)c1cnnc(SC)n1,34*,-9,0,-2,6
COc1ccc(CNC(=O)N2CCc3ccccc3C2)cc1,34*,-10,-1,-4,8
CCN(c1ccccc1)c1nnc(NC(=O)Nc2ccc(Br)cc2F)s1,/,/,1,/,0
Cc1ccc(S(=O)(=O)/N=C2\C=C(NS(=O)(=O)c3ccccc3)C(=O)c3ccccc32)cc1,/,1,/,-3,/
Cc1ccc(Cn2c(=O)c3cccnc3n(Cc3ccc(F)cc3)c2=O)cc1,/,/,0,/,10
CCSc1nnc(NC(=O)c2cnccn2)s1,12,-1,0,0,-2
O=C(COC(=O)CNS(=O)(=O)c1ccc2ccccc2c1)Nc1ccccc1Sc1ccccc1,17,4,34*,2,-22
COc1ccc(C2CC(=O)N(CC(=O)Nc3ccc(C)c(Cl)c3)c3ccccc3S2)cc1OC (stereo not drawn),/,/,0,/,15
O=C(CSc1nc2c([nH]c3ccccc32)c(=O)n1-c1ccccc1)Nc1ccccc1C(F)(F)F,/,/,-1,/,-6
